About 650 (31%) of roughly 2,100 compounds were called active. About 16% were inconclusive and are not listed. The list shows a part of the results. A number with no mark means an inactive call. The call rests on the fitted dose curve; in most records, active means well fitted inhibition curve with a large enough effect; inconclusive means small, poorly fitted or top-dose-only effect; inactive means flat fitted curve, though single readings scatter.
experiment: qHTS for inhibitors of Vif-A3G interactions: Cherry picks; details: HeLa A3G-eYFP + Vif (tagged APOBEC3G with the HIV-1 protein that degrades it), 24 h; Potency: eYFP fluorescence increase; series mostly up to 36.9 µM; activity, negative = fluorescence increase: at the top concentration; further: nearly all actives have a fitted effect of over 80% in size; on activity, negative = fluorescence increase: % of control where 0% means no effect
Method in brief: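 Cherry-picked compounds tested at several concentrations on A3G-eYFP/Vif HeLa cells for 24 hours; loss of Vif-driven degradation read as eYFP fluorescence by cytometric plate imaging, 488 nm excitation, 500-530 nm emission.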
Potency means the concentration at half of the fitted maximal effect.

Row | Structure (SMILES) | activity, negative = fluorescence increase | Potency
1 | CCOc1cc(/C=C(\C#N)c2nc(-c3cccs3)c(NC(C)=O)s2)ccc1O | – | 23.1 µM (active)
2 | COc1ccc2c(c1)c(/C=C/c1cc[n+](C)cc1)cn2C | – | 1.98 µM (active)
3 | O=C(NCC1CCCO1)c1nn2c(C(F)(F)F)cc(-c3cc(Br)cs3)nc2c1Br (stereo not drawn) | – | 13 µM (active)
4 | CC(=O)Nc1cccc(-c2ccnc3c2CC(C)(C(=O)NCc2cccs2)O3)c1 (stereo not drawn) | -10.2% | –
5 | COc1cccc2nccc(/C=C/c3ccc(N(C)C)cc3)c12 | – | 20.6 µM (active)
6 | COc1ccc2nc(NC(=O)Nc3ccccc3OC)sc2c1 | 0.903% | –
7 | Cc1ccc(NC(=O)c2ccc([N+](=O)[O-])s2)cc1S(=O)(=O)N1CCOCC1 | 3.79% | –
8 | CN1C(=O)C(O)(C2COC(C)(C)CC2=O)c2cc(Br)ccc21 (stereo not drawn) | -6.11% | –
9 | CN(C)c1ccc(C2C=C(c3ccc(Cl)cc3OC(F)F)Nc3ncnn32)cc1 (stereo not drawn) | -23.3% | –
10 | Cc1cccc(C)c1OCCNC(=O)C(=O)NCc1ccco1 | 2.6% | –
11 | Nc1c(C(=O)N/N=C/c2ccc(F)cc2)oc2nc(-c3ccccc3)cc(-c3ccco3)c12 | – | 12.5 µM (active)
12 | O=C(Cn1ncc(Cl)c(Cl)c1=O)NC(=O)NC1CCCCC1 | 0.0571% | –
13 | Cc1cc(NC(=O)CSc2nc3c(C)cccc3cc2C#N)no1 | – | 20.6 µM (active)
14 | COc1ccccc1-c1cc(NC=O)c2ncc(-c3ccc(S(C)(=O)=O)cc3)n2c1 | -10% | –
15 | Cc1ccc2nc(/C(C#N)=C/c3ccc(-c4ccc(C(=O)OC(C)C)cc4)o3)[nH]c2c1 | – | 6.51 µM (active)
16 | CCN1CCc2c(sc(-n3cccc3)c2C(C)NC(=O)Nc2ccc(C(=O)OC)cc2)C1 (stereo not drawn) | 10.3% [at 46.1 µM] | –
17 | COc1ccc2o/c(=N/NC(=O)c3cccs3)c(C(N)=O)cc2c1 | – | 14 µM (active)
18 | O=S(=O)(Nc1nc2ccccc2nc1OCC(F)(F)F)c1cccs1 | 13.5% [at 46.1 µM] | –
19 | CN1CCN(c2nc3ccccc3nc2NS(=O)(=O)c2ccc(Br)cc2)CC1 | 6.19% [at 46.1 µM] | –
20 | COc1cccc(C(=O)Nc2sc3c(c2C#N)CCN(C(C)=O)C3)c1 | -8.68% | –
21 | COc1cc(OC)cc(C(=O)Nc2ccc(N3CCN(C(=O)c4cccs4)CC3)cc2)c1 | -1.42% | –
22 | CCOc1ccc(C(=O)C(CCC(CN(C)C)C(=O)c2ccc(OCC)cc2)CN(C)C)cc1 (stereo not drawn) | -0.142% | –
23 | CCCOc1cc(N(CC)CC)ccc1/C=C(/C#N)c1nc2ccc(C)cc2[nH]1 | – | 18.4 µM (active)
24 | COc1ccc(S(=O)(=O)NCc2ccccn2)cc1NC(=O)c1ccccc1 | -3.5% | –
25 | COC(=O)c1sc2cc([N+](=O)[O-])cc(SCC(C)C)c2c1N | – | 16.4 µM (active)
26 | Brc1ccc2c(c1)C(c1cccnc1)=NNC(c1cccs1)=N2 | -2.51% | –
27 | CCOC(=O)Cn1c(=O)c(-c2cc(Br)ccc2N)nc2ccccc21 | – | 11.6 µM (active)
28 | O=C(Cc1nc2ccccc2[nH]c1=O)c1ccc(Cl)cc1 | – | 20.6 µM (active)

From PubChem BioAssay AID651812 (National Center for Advancing Translational Sciences (NCATS), 2012)
